The source made the active and inactive calls.
Key:
[1] = molecular target: Albumin (Bos taurus) (UniProt P02769); test: compounds binding labelled BSA control protein – biochemical, small-molecule microarray, Alexa647 label, 635/667 nm fluorescence, artefact control for SMM control protein annotation, profiling panel (AID 1118); conditions: BSA-A647 binding, fluorescence 635 nm, higher = more signal;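 note: score merges 667 nm emission intensity and signal-to-noise per printed compound spot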
[2] = probe aXIP binding to arrayed compounds – biochemical, NeuroSMM set, 635/667 nm fluorescence, primary screen (AID 1119); conditions: small-molecule microarray, higher = more signal, called active from +8 up or from −8 down;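 note: probe is the protein aXip251-270 applied at 1 µg/mL to compound-printed slides; binding of probe to printed compounds measured as 667 nm fluorescence plus signal to noise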
[3] = probe aNOTCH3 binding on compound microarray – biochemical, small-molecule microarray, 635/667 nm fluorescence, primary screen (AID 1120); conditions: higher = more signal;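 note: probe is a biotin-tagged antibody raised against NOTCH3 rather than NOTCH3 protein; score merges spot fluorescence near 667 nm with spot signal to noise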
[4] = probe aNOTCH2 binding on compound microarray – biochemical, small-molecule microarray, 635/667 nm fluorescence, primary screen (AID 1121); conditions: higher = more signal;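 note: score merges feature fluorescence read at 667 nm with its signal to noise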
[5] = molecular target: Carbonic anhydrase 2 (Homo sapiens) (UniProt P00918); test: compounds binding carbonic anhydrase 2 – biochemical, small-molecule microarray, Alexa647-labelled CAII, profiling panel (AID 1122); conditions: CAII-A647 binding fluorescence, higher = more signal
[6] = COS7 lysate on small-molecule microarray, probe aHis, 635 nm (AID 1123); conditions: COS7 cell lysate, fluorescence, higher = more signal;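 note: z-score combines 667nm fluorescence intensity with signal-to-noise per printed compound spot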
[7] = probe aLAP1 signal on lysate-treated microarray – cell lysate, small-molecule microarray, COS7 lysate, primary screen (AID 1124); conditions: probe aLAP1, fluorescence, higher = more signal;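 note: lysate comes from COS7 cells expressing LAP1 and is applied at 0.3 µg/mL; score merges spot fluorescence near 667 nm with signal-to-noise over triplicate slides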
[8] = test system: Sam68 (KHDRBS1); test: compounds binding KHDRBS1 protein – biochemical, small-molecule microarray, 635 nm fluorescence, primary screen (AID 1125); conditions: higher = more signal;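 note: score merges 667 nm channel intensity with signal to noise over triplicate slides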
[9] = test system: Chordin-like protein 2 (CHRDL2); test: compounds binding chordin-like 2 – biochemical, small-molecule microarray, 635 nm fluorescence, primary screen (AID 1126); conditions: fluorescence 635 nm, higher = more signal;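 note: printed compound slides probed with Chrdl2 protein at 4 µg/mL for 1 h at 4 C; score merges 667 nm emission intensity with signal to noise over three replicate slides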
[10] = molecular target: Concanavalin-A (Canavalia ensiformis) (UniProt P02866); test: compounds binding concanavalin A lectin – biochemical, small-molecule microarray, Alexa647 label, 635 nm, artefact control for SMM control protein annotation, primary screen (AID 1127); conditions: ConA-A647 binding fluorescence, higher = more signal;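 note: z combines 667 nm emission intensity with signal-to-noise across three replicate slides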
[11] = compounds binding Alexa647 anti-His antibody – biochemical, small-molecule microarray, 635 nm fluorescence, artefact control for SMM control protein annotation, primary screen (AID 1128); conditions: higher = more signal;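 note: score merges feature fluorescence with signal-to-noise for each printed compound spot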
[12] = test system: Human papillomavirus type 1a E7 protein (residues 1-88); test: HPV1a E7 small-molecule binders, primary screen, biochemical, small-molecule microarray, residues 1-88, 635 nm (AID 1129); conditions: small-molecule microarray binding, fluorescence 635 nm; higher = more signal
[13] = molecular target: Focal adhesion kinase 1 (Homo sapiens) (UniProt Q05397); test: PTK2 protein binding on printed compound slides – biochemical, small-molecule microarray, 635/667 nm fluorescence, BSA, DTT, primary screen (AID 1130); conditions: 635 nm fluorescence, higher = more signal;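 note: composite of spot emission at 667 nm and signal to noise over triplicate slides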
[14] = test system: Fibrinogen (Alexa647-labelled); test: Alexa647-fibrinogen binding to printed small molecules – biochemical, small-molecule microarray, 635/667 nm fluorescence, artefact control for SMM control-protein annotation, profiling panel (AID 1131); conditions: fibrinogen-A647 binding fluorescence, higher = more signal;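 note: z-score merges 667 nm fluorescence with per-spot signal-to-noise over triplicate slides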
[15] = molecular target: Follistatin (Homo sapiens) (UniProt P19883); test: FST protein binding to printed compounds – biochemical, small-molecule microarray, 635/667 nm fluorescence, primary screen (AID 1132); conditions: 635 nm fluorescence, higher = more signal
[16] = molecular target: Fibroblast growth factor 2 (Homo sapiens) (UniProt P09038); test: basic fibroblast growth factor binding to printed compounds – biochemical, small-molecule microarray, 635/667 nm fluorescence, primary screen (AID 1133); conditions: FGF2, fluorescence 635/667, higher = more signal
[17] = JC-1 mitochondrial potential readout, lung cancer cells – cell-based, A549, JC-1 fluorescence, basal, 24 h, 100 nL, profiling panel (AID 1138); conditions: higher = more signal;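 note: A549 lung adenocarcinoma cells under basal conditions with no added stimulus; test concentration not given here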
[18] = test system: Lefty1; test: Lefty1 protein binding to printed compounds – biochemical, small-molecule microarray, 635/667 nm fluorescence, primary screen (AID 1139); conditions: fluorescence 635/667, higher = more signal
[19] = test system: wheat germ agglutinin (Triticum aestivum), Alexa647-labelled; test: Alexa647-WGA lectin binding to printed small molecules – biochemical, small-molecule microarray, 635/667 nm fluorescence, artefact control for SMM control-protein annotation, profiling panel (AID 1140); conditions: WGA-A647 binding, 635 nm fluorescence, higher = more signal;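 note: score merges 667 nm feature emission with signal to noise over triplicate slides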
[20] = molecular target: Luciferin 4-monooxygenase (Photinus pyralis) (UniProt P08659); test: inhibition of purified Photinus pyralis luciferase – biochemical, luminescence, purified enzyme, 2006 set, primary screen (AID 1141); conditions: purified firefly luciferase, SteadyGlo luminescence, 30 min; higher = more signal, called active from +8 up or from −8 down;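 note: cell-free assay with purified firefly luciferase at 100 ng per well in PBS; test concentration not given here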
Chain of Luciferin 4-monooxygenase (Photinus pyralis) (P08659 whole entry, looked up): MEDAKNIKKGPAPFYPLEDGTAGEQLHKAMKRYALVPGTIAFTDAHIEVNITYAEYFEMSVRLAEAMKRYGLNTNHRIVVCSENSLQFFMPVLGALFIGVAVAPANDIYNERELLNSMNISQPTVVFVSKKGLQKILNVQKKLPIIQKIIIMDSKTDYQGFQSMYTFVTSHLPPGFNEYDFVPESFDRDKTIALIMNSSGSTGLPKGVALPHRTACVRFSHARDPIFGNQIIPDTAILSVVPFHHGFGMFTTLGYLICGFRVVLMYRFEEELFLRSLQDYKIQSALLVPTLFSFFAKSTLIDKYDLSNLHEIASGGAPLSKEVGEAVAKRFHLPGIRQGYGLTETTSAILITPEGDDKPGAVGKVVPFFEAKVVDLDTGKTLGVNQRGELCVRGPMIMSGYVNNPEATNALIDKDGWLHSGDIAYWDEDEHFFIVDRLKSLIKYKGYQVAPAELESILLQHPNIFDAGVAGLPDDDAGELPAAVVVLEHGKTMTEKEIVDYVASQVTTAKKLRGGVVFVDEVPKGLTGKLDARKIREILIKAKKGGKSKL

Chain of Focal adhesion kinase 1 (Homo sapiens) (Q05397 whole entry, looked up): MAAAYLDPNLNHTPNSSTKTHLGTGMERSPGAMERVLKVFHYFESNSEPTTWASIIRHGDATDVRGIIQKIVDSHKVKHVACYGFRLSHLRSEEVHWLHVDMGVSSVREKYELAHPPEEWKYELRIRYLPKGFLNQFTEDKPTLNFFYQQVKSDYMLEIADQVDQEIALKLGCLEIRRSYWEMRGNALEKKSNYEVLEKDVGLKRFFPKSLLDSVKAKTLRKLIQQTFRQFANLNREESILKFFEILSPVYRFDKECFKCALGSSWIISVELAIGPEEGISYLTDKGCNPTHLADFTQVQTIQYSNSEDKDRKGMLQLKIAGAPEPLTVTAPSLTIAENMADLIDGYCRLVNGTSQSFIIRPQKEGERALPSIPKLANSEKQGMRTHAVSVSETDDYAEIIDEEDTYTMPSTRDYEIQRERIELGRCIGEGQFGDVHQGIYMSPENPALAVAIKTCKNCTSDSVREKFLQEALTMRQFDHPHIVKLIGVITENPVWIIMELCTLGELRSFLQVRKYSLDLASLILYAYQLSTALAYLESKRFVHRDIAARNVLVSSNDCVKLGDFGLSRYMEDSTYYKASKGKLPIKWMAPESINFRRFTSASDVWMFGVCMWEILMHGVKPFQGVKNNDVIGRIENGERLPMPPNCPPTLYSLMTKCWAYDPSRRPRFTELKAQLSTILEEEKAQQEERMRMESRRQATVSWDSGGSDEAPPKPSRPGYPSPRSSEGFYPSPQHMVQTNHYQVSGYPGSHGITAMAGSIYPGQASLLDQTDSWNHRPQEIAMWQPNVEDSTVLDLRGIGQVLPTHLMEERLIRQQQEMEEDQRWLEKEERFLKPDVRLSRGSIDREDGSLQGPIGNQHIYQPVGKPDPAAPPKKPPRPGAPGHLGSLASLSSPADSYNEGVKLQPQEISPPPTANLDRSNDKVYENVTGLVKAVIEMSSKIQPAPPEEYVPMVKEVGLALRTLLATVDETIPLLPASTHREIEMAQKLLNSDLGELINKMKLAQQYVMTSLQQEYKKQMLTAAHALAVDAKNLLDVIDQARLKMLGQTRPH
Chain of Follistatin (Homo sapiens) (P19883 whole entry, looked up): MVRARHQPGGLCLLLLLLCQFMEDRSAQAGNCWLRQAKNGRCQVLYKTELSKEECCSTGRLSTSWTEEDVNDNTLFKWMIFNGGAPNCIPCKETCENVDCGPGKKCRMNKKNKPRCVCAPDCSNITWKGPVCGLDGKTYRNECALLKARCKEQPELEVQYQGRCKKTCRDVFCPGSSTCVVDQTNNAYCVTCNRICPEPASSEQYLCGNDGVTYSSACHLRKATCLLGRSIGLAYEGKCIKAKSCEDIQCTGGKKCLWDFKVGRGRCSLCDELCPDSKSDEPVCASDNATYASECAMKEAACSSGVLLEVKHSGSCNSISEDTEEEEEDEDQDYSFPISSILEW
Chain of Concanavalin-A (Canavalia ensiformis) (P02866 whole entry, looked up): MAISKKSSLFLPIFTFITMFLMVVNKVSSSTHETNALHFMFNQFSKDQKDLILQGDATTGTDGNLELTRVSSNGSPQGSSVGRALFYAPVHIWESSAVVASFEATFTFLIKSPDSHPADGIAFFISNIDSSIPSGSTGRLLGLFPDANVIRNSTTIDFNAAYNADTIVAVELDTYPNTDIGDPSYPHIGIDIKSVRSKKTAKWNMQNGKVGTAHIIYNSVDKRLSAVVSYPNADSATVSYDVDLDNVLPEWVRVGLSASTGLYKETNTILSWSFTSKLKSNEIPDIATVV
Chain of Albumin (Bos taurus) (P02769 whole entry, looked up): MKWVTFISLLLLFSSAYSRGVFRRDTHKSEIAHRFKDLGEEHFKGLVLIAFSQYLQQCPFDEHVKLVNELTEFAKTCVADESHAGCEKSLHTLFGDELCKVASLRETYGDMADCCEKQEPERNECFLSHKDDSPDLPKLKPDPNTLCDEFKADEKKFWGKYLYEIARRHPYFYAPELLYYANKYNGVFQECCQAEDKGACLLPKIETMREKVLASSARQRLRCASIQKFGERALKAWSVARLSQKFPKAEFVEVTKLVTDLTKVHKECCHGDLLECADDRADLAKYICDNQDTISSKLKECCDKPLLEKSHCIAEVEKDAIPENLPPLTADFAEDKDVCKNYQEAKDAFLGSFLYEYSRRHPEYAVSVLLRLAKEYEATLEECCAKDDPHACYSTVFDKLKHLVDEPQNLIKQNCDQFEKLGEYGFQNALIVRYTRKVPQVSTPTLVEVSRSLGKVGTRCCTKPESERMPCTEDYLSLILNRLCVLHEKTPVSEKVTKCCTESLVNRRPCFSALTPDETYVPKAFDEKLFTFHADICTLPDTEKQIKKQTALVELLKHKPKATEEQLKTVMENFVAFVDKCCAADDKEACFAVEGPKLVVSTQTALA
Chain of Fibroblast growth factor 2 (Homo sapiens) (P09038 whole entry, looked up): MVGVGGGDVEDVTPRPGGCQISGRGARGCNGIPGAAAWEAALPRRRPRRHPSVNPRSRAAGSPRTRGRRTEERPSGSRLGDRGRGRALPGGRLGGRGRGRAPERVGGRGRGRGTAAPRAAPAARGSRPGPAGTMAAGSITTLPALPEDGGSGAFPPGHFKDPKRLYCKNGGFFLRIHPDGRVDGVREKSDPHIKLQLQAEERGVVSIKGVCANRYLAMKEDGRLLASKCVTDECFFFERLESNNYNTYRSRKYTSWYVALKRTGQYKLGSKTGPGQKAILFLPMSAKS

SMILES | composite z-score [1] | composite Z-score [2] | composite z-score [3] | composite z-score [4] | composite z-score [5] | composite z-score [6] | composite z-score [7] | composite z-score [8] | composite z-score [9] | composite z-score [10] | composite z-score [11] | composite z-score [12] | composite z-score [13] | composite z-score [14] | composite z-score [15] | composite z-score [16] | z-score [17] | composite z-score [18] | composite z-score [19] | z-score [20]
C=C(CCCC)C(=O)CC[C@@H](OC(=O)c1cccnc1)c1ccc(CO)o1 | 0.477 | -0.261 (inactive) | 0.205 | -0.127 | 0.618 | 0.28 | 0.194 | 1.31 | 0.844 | 1.02 | 1.18 | 1 | -0.338 | 0.947 | 1.25 | 1.47 | -0.627 | 1.36 | 0.828 | -2.32 (inactive)
O=C1c2ccccc2[C@@]2(Cc3ccccc3N(CCN3CCOCC3)C2=O)[C@H](c2ccc(CO)cc2)N1Cc1ccccc1 | -0.425 | -0.117 (inactive) | -0.165 | -0.115 | 0.739 | 0.733 | 0.235 | -0.419 | -0.717 | 0.203 | -0.784 | -0.689 | 0.352 | -0.523 | 0.0312 | -0.253 | 0.202 | -0.0729 | -0.304 | 1.01 (inactive)
C=CC[C@]1(C(=O)NCCCOC)N=C(c2ccc(OCCCO)cc2)O[C@H]1c1ccccc1N=[N+]=[N-] | 0.958 | 0.484 (inactive) | 0.205 | 0.0494 | 0.726 | 3.06 | 0.397 | 1.31 | -0.0877 | 0.982 | 2.54 | 1.22 | 0.143 | 0.967 | 1.26 | 1.28 | 0.688 | -0.397 | 0.542 | -8.19 (active)
COCCOC(=O)N1C(=O)[C@@]2(c3cc(C#CC4=CCCCC4)ccc31)[C@H](C(N)=O)[C@H]1C(=O)O[C@H](c3ccccc3)[C@H](c3ccccc3)N1[C@@H]2c1ccc(OCCO)cc1 | 0.588 | 0.362 (inactive) | -0.315 | -0.259 | 0.348 | 0.763 | 0.481 | 1.3 | 0.0151 | 0.459 | 2.26 | 1.21 | 0.797 | 0.938 | 0.371 | 0.925 | -1.65 | 0.517 | 0.773 | -1.8 (inactive)
C=CCNC(=O)[C@H]1[C@@H]2C(=O)O[C@@H](c3ccccc3)[C@@H](c3ccccc3)N2[C@@H](c2ccc(O)cc2)[C@]12C(=O)N(C(=O)OCCOC)c1ccc(C#CCNC(N)=O)cc12 | -0.213 | 0.384 (inactive) | 0.0955 | 0.0313 | 0.484 | 0.275 | 0.0793 | 1.13 | 0.64 | 0.932 | 1.05 | 0.898 | 0.0197 | 0.0703 | 1.44 | 1.58 | -0.531 | 0.713 | 1.03 | -0.0822 (inactive)
O=C1OCCC/C=C\[C@H]2OC34C=CCN(CCN5CCOCC5)C(=O)[C@H]3N(CCCO)C(=O)[C@@H]4C12 (stereo not given in full) | -0.843 | 0.546 (inactive) | -0.182 | -0.178 | 0.888 | 3.72 | 1.6 | -0.284 | -0.575 | 0.167 | -0.851 | -0.786 | -0.253 | -1.16 | -0.803 | -0.506 | -0.278 | -0.483 | 0.023 | 0.266 (inactive)
C=C(CCCC)/C(=C/C[C@@H](OC(C)=O)c1ccccc1OCCO)c1cnc2ccccc2c1 | 0.263 | 0.523 (inactive) | 0.033 | -0.0209 | 0.684 | 0.206 | 0.719 | 0.97 | 0.333 | 0.535 | 1.46 | 0.356 | 0.0147 | 0.143 | 1.31 | 0.908 | 0.222 | 0.736 | 0.454 | -0.754 (inactive)
O=C1OCCC/C=C\[C@H]2OC34C=CCN(Cn5nnc6ccccc65)C(=O)[C@H]3N(CCCCCCO)C(=O)[C@@H]4C12 (stereo not given in full) | -0.265 | 0.236 (inactive) | -0.262 | -0.101 | 0.652 | 2.13 | -0.368 | 0.839 | -1.25 | -0.472 | 0.919 | -0.776 | 0.326 | -2.01 | -0.686 | -1.58 | 1.05 | -0.394 | 0.727 | -0.254 (inactive)
